Several values for one entry are separate records, joined by “and”; a condition that tells them apart may be missing. Equal entries are not always repeated. Compounds without any hit were thinned out: in the full panel of roughly 83,000, 20% have a hit.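 96-well plates, one dose, 48 hours. Percent growth reported; active if below 10.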 Values without a mark were called inactive. Activity calls are given as the source filed them.
test system: MDA-MB-468 breast; test: NCI-60 one-dose screen, 48 h (100 = growth as untreated, 0 = no growth, -100 = all killed); conditions: 10 µM unless noted

| SMILES | growth |
| --- | --- |
| CCOC(=O)CCC(NC(=O)C(Cc1ccc(N(CCCl)CCCl)cc1)NC=O)C(=O)OCC (centres undefined) | -89.3% (active) |
| Cc1ccc(S(=O)(=O)C(Cl)(Cl)Cl)cc1 | 99.8% |
| Oc1ccc(O)c2c1C1(Cl)C(Cl)=C(Cl)C2(Cl)C1(Cl)Cl | 4.54% (active) |
| Nc1nc([Se])c2ncn(C3OC(CO)C(O)C3O)c2n1 (centres undefined) | 83.6% |
| C[CH2][Pb]([CH2]C)([CH2]C)[O]C(=O)c1ccc(N)cc1 | -11.9% (active) |
| c1ccc2c(c1)O[As](O[As]1Oc3ccccc3O1)O2 | 10.7% |
| OCCN=Cc1c[nH]c2ccccc12 | 119% |
| C=CCC1(CC)C(=O)NC(=S)NC1=O | 97.4% |
| O=C1NC(=O)C(CN2C(=O)C3(c4ccccc42)[C@H](Cl)C(=O)N3c2ccccc2)C(=O)N1 (some centres undefined) | -23.1% (active) |
| CC[C@H](C)[C@H](NC(=O)CN(C)C)C(=O)N(C)[C@H](C[C@@H](OC(C)=O)c1nc(C(=O)NC23C4C5C2C2C3C4C52C(=O)OC)cs1)C(C)C (some centres undefined) | -18.6% (active) |
| CCC[CH2][Sn]1([CH2]CCC)[O]C(=O)c2cccc([N+](=O)[O-])c2C(=O)[O]1 | -79.4% (active) |
| ClCCN(CCCl)Cc1ccc(Nc2ccnc3cc(Cl)ccc23)cc1 | -0.105% (active) |
| O=C(CCCN1CCC2(CC1)C(=O)NCN2c1ccccc1)c1ccc(F)cc1 | 103% and 32.6% |
| COc1ccc(/C=C\c2cc(OC)c(OC)c(OC)c2)cc1N/C=C\C(=O)c1c[nH]c2ccccc12 | 11.3% |
| C/C(CC(C)(C)N1CC1)=N\NC(=O)Nc1cccc2ccccc12 | -2.46% (active) |
| O=[N+]([O-])/C=C/c1ccc([N+](=O)[O-])cc1 | 77.7% |
| O=C(CCF)c1ccc(O)cc1 | 108% |
| CC1(C)N=C(N)N=C(N)N1c1ccc(OCCCCNC(=O)c2ccc(S(=O)(=O)F)cc2)c(Cl)c1 | 64.7% |
| C=C=[CH][Sn]([c]1ccccc1)([c]1ccccc1)[c]1ccccc1 | -66.5% (active) |
| CO[C@H](C(=O)O)[C@@H]1Cc2cc3cc(OC4CC(OC5CC(O)C(O)C(C)O5)C(O)C(C)O4)c(C)c(O)c3c(O)c2C(=O)[C@H]1OC1CC(OC2CC(OC3CC(C)(O)C(O)C(C)O3)C(O)C(C)O2)C(O)C(C)O1 (some centres undefined) | -16.7% (active) |

| SMILES | growth |
| --- | --- |
| CCC(C)(C)O | 104% |
| CCOC(=O)C(Cc1ccc(N(CCCl)CCCl)cc1)NC(=O)C(CC(C)C)NC(C)=O (centres undefined) | -45.6% (active) |
| CC[C@H](CC[C@@H](C)[C@H]1CC[C@H]2[C@@H]3CC[C@H]4C[C@]5(CC[C@]4(C)[C@H]3CC[C@]12C)OO[C@](C)(C(F)(F)F)O5)C(C)C | 95.2% |
| Cc1cc(NC(=O)/C=C/c2ccc([N+](=O)[O-])cc2)ccc1S(=O)(=O)F | 114% |
| CC1=C[C@H]2O[C@@H]3C[C@@H](O)[C@](C)([C@@]2(C)CC1)[C@@]31CO1 | 28.7% |
| CC[CH2][Sn]([Cl])([Cl])[CH2]CC | 22.4% |
| Cc1cccc(N=C2c3cc([N+](=O)[O-])ccc3-c3c2cc([N+](=O)[O-])cc3[N+](=O)[O-])c1 | -24.4% (active) |
| CNC(=O)Oc1cccc(OC)c1 | 106% |
| CC(=O)O[C@H]1CCC2C3CCC4=C/C(=N/O)CCC4(C)C3CCC21C (some centres undefined) | 97.7% |
| CCOc1ccc(/C=C/[N+](=O)[O-])cc1 | 35.4% |
| CCCCCCCCOC(=O)CCN1CC1 | 100% |
| CCOC(=O)[C@@H](C)C[C@H](Cc1ccccc1)NC(=O)c1csc([C@@H](C[C@H](C(C)C)N(C)C(=O)[C@@H](NC(=O)[C@H]2CCCCN2C)C(C)(C)CC)OC(C)=O)n1 | 19.5% |
| Cc1cc(N(CCCl)CCCl)ccc1C=Nc1ccccc1-c1ccccc1 | 2.49% (active) |
| CC(=O)O[C@@H]1C2=C(C)C3(CC3)[C@@](C)(O)C(=O)C2=C[C@@]1(C)CO | -54% (active) |
| Cc1nc2ccccc2c(=O)n1-c1ccccc1F | 105% |
| Cc1cc([N+](=O)[O-])c2ccccc2[n+]1[O-] | -55.7% (active) |
| Fc1ccc(C2=NN(c3ccccc3)C(c3sc(N(CCCl)CCCl)nc3Cl)C2)cc1 (centres undefined) | 81.4% |
| COc1cc(/C=C/[N+](=O)[O-])c([N+](=O)[O-])cc1OC | -71.2% (active) |
| O=C1NC(=O)C(=Cc2cccn2CCCCCn2c3ccccc3c(=O)c3ccccc32)C(=O)N1 | 107% |

Reference: PubChem BioAssay (NCI)
